# In the supplement of paper PMC12067093, “Discovery and optimisation of a covalent ligand for TRIM25 and its application to targeted protein ubiquitination” (Chemical Science, 2025):
# About 21,000 targets were measured; listed, in parts, are those with the largest changes and a random draw of the rest.
# Compound: Cc1cc(ccc1-c1ccccc1)C(=O)N1CCCN(CC1)C(=O)CCl [compound 10]
# Test: probe-labelled cysteine peptide fold change vs DMSO (competition) (log2 fold change); higher = less target engagement (more negative = stronger competition)
# Settings: 10 µM; THP-1; incubation time: 4 h
# 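Note: competitive profiling in live THP-1 cells: cysteine peptides tagged with an iodoacetamide desthiobiotin (IA-DTB) probe, intensity after compound treatment relative to DMSO-treated cells.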
# UniProt P46100, sequence (P46100 whole entry, looked up): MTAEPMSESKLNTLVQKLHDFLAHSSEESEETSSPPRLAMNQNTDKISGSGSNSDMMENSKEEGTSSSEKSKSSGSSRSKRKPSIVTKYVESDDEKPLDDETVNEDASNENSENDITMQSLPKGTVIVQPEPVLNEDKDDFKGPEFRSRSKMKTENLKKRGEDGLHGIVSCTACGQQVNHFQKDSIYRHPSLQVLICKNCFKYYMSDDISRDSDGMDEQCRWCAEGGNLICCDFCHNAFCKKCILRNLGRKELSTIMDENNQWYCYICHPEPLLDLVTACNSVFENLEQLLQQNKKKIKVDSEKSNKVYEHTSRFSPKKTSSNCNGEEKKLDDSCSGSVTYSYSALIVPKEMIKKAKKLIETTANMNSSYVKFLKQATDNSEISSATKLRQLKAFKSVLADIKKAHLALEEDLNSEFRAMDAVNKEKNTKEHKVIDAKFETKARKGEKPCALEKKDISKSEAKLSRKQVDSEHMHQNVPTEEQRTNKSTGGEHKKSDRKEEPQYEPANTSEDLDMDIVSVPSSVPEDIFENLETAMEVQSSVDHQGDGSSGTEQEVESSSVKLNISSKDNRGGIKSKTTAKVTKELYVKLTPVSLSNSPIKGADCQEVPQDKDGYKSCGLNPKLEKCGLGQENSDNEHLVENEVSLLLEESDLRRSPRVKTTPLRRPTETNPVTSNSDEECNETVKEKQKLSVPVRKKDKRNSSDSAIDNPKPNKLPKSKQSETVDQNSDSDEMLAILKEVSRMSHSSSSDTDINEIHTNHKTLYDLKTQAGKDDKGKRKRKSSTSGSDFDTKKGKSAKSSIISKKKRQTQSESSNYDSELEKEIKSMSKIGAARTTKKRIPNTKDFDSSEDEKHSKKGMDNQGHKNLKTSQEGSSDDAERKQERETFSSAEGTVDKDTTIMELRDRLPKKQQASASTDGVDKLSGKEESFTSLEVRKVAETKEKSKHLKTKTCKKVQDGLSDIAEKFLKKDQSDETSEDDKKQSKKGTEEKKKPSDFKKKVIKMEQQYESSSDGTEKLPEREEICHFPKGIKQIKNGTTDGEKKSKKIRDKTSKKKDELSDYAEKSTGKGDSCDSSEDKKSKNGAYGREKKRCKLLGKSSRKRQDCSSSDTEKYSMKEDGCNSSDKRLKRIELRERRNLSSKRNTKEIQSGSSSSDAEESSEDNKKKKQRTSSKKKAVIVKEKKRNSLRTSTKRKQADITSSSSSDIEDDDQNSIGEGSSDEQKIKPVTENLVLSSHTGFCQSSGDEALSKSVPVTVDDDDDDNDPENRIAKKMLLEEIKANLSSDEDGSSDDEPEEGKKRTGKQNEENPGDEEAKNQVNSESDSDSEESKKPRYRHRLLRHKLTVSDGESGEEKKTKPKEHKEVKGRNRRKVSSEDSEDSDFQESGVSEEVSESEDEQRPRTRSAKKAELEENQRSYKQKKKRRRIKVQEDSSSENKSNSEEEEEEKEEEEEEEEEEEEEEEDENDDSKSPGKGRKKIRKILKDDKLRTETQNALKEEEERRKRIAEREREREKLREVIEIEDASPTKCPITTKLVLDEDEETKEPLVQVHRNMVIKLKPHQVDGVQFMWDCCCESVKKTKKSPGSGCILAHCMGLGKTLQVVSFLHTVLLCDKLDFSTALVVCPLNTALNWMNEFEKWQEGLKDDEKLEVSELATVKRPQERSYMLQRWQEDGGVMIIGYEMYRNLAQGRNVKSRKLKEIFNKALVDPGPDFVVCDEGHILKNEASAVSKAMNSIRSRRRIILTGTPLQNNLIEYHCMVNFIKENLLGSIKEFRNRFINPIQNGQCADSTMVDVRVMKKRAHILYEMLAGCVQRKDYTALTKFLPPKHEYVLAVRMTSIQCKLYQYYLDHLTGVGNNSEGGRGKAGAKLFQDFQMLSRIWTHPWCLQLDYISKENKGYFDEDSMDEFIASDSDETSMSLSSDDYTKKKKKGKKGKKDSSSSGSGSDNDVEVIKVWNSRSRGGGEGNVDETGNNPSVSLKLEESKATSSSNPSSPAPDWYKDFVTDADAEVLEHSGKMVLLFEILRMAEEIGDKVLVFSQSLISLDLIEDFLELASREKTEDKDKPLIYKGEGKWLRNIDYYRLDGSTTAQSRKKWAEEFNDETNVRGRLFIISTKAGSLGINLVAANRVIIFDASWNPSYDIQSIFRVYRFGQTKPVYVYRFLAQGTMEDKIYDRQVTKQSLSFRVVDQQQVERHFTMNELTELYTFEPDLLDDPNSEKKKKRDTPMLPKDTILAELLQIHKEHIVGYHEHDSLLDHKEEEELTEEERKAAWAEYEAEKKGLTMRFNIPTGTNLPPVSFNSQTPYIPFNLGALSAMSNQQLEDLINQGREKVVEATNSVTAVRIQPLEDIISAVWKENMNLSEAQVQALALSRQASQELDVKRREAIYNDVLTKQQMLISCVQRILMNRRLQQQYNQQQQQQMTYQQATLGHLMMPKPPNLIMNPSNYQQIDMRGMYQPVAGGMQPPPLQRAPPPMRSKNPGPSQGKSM
# UniProt Q66PJ3, sequence (Q66PJ3 whole entry, looked up): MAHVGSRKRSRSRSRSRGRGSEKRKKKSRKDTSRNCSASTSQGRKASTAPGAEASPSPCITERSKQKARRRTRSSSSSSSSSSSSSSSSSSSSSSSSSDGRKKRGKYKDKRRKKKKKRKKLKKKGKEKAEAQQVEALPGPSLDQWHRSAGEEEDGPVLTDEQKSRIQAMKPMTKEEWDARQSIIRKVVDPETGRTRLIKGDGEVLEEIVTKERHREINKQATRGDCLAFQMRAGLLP
# UniProt Q9P2R3, sequence (Q9P2R3 whole entry, looked up): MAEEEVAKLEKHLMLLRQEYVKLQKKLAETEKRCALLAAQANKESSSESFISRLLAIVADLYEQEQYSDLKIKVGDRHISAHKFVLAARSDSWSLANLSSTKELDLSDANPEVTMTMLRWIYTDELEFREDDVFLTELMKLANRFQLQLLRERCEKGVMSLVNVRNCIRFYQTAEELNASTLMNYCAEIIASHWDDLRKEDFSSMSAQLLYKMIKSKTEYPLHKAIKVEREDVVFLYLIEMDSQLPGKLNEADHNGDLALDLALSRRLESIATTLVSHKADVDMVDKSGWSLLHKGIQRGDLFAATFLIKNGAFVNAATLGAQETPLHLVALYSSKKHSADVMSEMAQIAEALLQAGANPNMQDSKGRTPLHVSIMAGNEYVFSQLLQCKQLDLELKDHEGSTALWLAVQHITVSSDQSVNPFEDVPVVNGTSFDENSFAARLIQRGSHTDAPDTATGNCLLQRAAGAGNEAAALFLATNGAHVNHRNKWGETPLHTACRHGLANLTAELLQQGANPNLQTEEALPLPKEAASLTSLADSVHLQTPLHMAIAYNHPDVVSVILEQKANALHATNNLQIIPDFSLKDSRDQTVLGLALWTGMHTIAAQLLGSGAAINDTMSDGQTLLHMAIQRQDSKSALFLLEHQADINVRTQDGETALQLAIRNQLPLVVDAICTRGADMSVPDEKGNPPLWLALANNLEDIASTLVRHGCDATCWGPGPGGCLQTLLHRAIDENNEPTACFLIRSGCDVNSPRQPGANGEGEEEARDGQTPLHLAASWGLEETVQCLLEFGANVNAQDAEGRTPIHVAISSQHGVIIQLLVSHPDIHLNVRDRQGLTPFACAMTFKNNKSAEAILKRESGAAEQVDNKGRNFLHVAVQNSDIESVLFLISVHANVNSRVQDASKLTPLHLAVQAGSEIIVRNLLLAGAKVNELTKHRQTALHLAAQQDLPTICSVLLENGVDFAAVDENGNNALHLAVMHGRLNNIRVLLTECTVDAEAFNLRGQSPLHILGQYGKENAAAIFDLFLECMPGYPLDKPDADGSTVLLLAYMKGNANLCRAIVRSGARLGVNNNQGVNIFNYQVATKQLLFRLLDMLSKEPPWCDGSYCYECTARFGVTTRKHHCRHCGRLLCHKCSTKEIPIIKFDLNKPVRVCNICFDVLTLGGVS
# UniProt O95573, sequence (O95573 whole entry, looked up): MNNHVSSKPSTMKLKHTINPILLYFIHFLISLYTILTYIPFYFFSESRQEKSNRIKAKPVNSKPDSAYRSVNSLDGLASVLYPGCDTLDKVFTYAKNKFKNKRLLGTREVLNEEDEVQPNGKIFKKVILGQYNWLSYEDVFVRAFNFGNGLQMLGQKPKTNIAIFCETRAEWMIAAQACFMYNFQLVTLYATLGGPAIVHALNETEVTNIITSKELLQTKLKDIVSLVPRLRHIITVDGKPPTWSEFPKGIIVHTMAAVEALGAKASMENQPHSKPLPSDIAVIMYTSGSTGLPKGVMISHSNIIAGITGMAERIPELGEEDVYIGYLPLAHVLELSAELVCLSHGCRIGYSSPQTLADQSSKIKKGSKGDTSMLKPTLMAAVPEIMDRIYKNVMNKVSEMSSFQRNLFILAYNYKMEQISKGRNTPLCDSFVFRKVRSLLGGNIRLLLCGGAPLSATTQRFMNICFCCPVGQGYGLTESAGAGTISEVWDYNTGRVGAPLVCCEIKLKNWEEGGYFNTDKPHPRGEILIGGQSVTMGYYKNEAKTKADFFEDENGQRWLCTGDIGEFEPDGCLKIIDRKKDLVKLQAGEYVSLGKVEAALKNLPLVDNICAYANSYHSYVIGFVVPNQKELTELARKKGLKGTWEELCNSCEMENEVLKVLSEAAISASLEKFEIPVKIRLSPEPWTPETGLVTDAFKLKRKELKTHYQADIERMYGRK
# UniProt P49189, sequence (P49189 whole entry, looked up): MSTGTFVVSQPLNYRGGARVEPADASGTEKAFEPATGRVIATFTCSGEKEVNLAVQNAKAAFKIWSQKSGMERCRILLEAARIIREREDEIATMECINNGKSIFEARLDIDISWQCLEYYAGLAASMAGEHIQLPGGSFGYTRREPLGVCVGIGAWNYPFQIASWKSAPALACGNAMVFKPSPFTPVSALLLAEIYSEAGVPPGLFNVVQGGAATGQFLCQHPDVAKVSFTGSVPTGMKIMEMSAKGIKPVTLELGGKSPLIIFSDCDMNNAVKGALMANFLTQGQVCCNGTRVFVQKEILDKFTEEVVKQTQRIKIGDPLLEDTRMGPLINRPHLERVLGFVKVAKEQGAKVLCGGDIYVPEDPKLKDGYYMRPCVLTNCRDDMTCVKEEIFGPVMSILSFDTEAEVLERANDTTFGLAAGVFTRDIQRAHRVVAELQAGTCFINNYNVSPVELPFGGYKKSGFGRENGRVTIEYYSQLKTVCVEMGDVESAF
row,Target,probe-labelled cysteine peptide fold change
1,ALCAM_Q13740_270_CLGNGNPPPEEFLFYLPGQPEGIR (UniProt Q13740),-0.0239
2,ATP2B1_P20020_463+473_HLDACETMGNATAICSDK (UniProt P20020),-0.241
3,ATRX_P46100_1242_IKPVTENLVLSSHTGFCQSSGDEALSK (UniProt P46100),-0.15
4,ANLN_Q9NQW6_1037_INLANCTSR (UniProt Q9NQW6),-0.121
5,AKR7A2_O43488_132+156_RLQCPQVDLFYLHAPDHGTPVEETLHACQR (UniProt O43488),-0.245
6,ACSL3_O95573_85_SVNSLDGLASVLYPGCDTLDK (UniProt O95573),0.0339
7,ANKFY1_Q9P2R3_742_AIDENNEPTACFLIR (UniProt Q9P2R3),-0.0754
8,ALDH18A1_P54886_674_SLRTEYGDLELCIEVVDNVQDAIDHIHK (UniProt P54886),0.115
9,ALDH3A2_P51648_226_DCDLDIVCR (UniProt P51648),-0.0334
10,ARL6IP4_Q66PJ3-3_220_NCSASTSQER (UniProt Q66PJ3),-0.274
11,AGL_P35573_767_EVPQMCIPGKIEEVVLEAR (UniProt P35573),-0.292
12,AKR1B1_P15121_45_HIDCAHVYQNENEVGVAIQEK (UniProt P15121),0.0652
13,ALDH9A1_P49189_45_VIATFTCSGEK (UniProt P49189),-0.00832
14,ANKRD11_Q6UB99_1339_ESACLPEK (UniProt Q6UB99),-0.0313
15,ACOX1_Q15067_392_AFTSWTANTGIEACR (UniProt Q15067),0.0592
16,ALDOA_P04075_178_YASICQQNGIVPIVEPEILPDGDHDLKR (UniProt P04075),0.281

# Same assay, conditions: 50 µM; THP-1; incubation time: 4 h
row,Target,probe-labelled cysteine peptide fold change
1,AKR1B1_P15121_304_VCALLSCTSHK (UniProt P15121),-2.08
2,AKAP8_O43823_395_IQFACSVCK (UniProt O43823),-0.348
3,ATM_Q13315_2770_SGVLEWCTGTVPIGEFLVNNEDGAHKR (UniProt Q13315),-0.152
4,ARRB2_P32121_126_KLGQHAHPFFFTIPQNLPCSVTLQPGPEDTGK (UniProt P32121),-0.146
5,ARHGEF7_Q14155_490_TLGNVTYMSQVLIQCAGSEEK (UniProt Q14155),-1.18
6,ANKMY2_Q8IV38_390_LDVNSNCVNEEQPEAEVGISQK (UniProt Q8IV38),-0.0242
7,ALG13_Q9NP73_86_ADLVISHAGAGSCLETLEK (UniProt Q9NP73),-0.753
8,ANKRD17_O75179_564_AGADIELGCSTPLMEAAQEGHLELVK (UniProt O75179),-0.0606
9,ARHGEF6_Q15052_319_VGGCLLSLMPHFK (UniProt Q15052),-0.105
10,ATP2A1_O14983_349_SLPSVETLGCTSVICSDK (UniProt O14983),-0.0742
11,ATN1_P54259_851_APVECPSLGPVPHRPPFEPGSAVATVPPYLGPDTPALR (UniProt P54259),-0.422
12,ADAM10_O14672_530_DDSDCAR (UniProt O14672),1.2
13,ARMC6_Q6NXE6_121_FCDQCK (UniProt Q6NXE6),-0.663
14,ATM_Q13315_1396_ATFAYISNCHK (UniProt Q13315),-2.52
15,AIP_O00170_122_HCCGVAQMR (UniProt O00170),-2.09
16,ALCAM_Q13740_270_CLGNGNPPPEEFLFYLPGQPEGIR (UniProt Q13740),0.0758

row,Target,probe-labelled cysteine peptide fold change
1,ATP2B1_P20020_463+473_HLDACETMGNATAICSDK (UniProt P20020),0.05
2,ATRX_P46100_1242_IKPVTENLVLSSHTGFCQSSGDEALSK (UniProt P46100),-0.661
3,ANLN_Q9NQW6_1037_INLANCTSR (UniProt Q9NQW6),-0.171
4,AKR7A2_O43488_132+156_RLQCPQVDLFYLHAPDHGTPVEETLHACQR (UniProt O43488),-0.374
5,ACSL3_O95573_85_SVNSLDGLASVLYPGCDTLDK (UniProt O95573),0.289
6,ANKFY1_Q9P2R3_742_AIDENNEPTACFLIR (UniProt Q9P2R3),-0.213
7,ALDH18A1_P54886_674_SLRTEYGDLELCIEVVDNVQDAIDHIHK (UniProt P54886),-0.188
8,ALDH3A2_P51648_226_DCDLDIVCR (UniProt P51648),-0.00592
9,ARL6IP4_Q66PJ3-3_220_NCSASTSQER (UniProt Q66PJ3),-0.819
10,AGL_P35573_767_EVPQMCIPGKIEEVVLEAR (UniProt P35573),-0.537
11,AKR1B1_P15121_45_HIDCAHVYQNENEVGVAIQEK (UniProt P15121),-0.0317
12,ALDH9A1_P49189_45_VIATFTCSGEK (UniProt P49189),0.0216
13,ANKRD11_Q6UB99_1339_ESACLPEK (UniProt Q6UB99),-0.174
14,ACOX1_Q15067_392_AFTSWTANTGIEACR (UniProt Q15067),0.0993
15,ALDOA_P04075_178_YASICQQNGIVPIVEPEILPDGDHDLKR (UniProt P04075),-0.12
